Screens: PubChem BioAssay, National Center for Advancing Translational Sciences (NCATS)
Gal4-VP16 FLuc: Gal4-VP16 reporter inhibition counter-screen | Drosophila S2 Gal4-VP16 UAS-luciferase, luminescence, 20 h | Potency, µM (top dose mostly 53.6 µM), most hits filed as inhibitors | 310,000 compounds, 3.5% hits | AID 2546;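 further: Gal4-VP16 expression switched on by copper sulfate through the metallothionein promoter; nearly all actives have a fitted effect of over 50% in size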
SW480 rereplic: induces DNA re-replication in SW480 colon adenocarcinoma cells | SW480 DNA re-replication, Hoechst DNA content imaging, 48 h | Potency, µM (highest dose often 46.1 µM), actives largely listed as activators | 340,000 compounds, 1.8% hits | AID 624297; further: nearly all actives have a fitted effect of over 55% in size
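Per well, 250 cells were exposed to pinned compound for 48 hr. Nuclear DNA was visualised with Hoechst (40 min, 37 C) and total object intensity recorded by fluorescence scanning.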
ELG1 repair inh: inhibitors of ELG1-dependent DNA repair in HEK293T cells; 330,000 compounds, 2.3% hits; Potency, µM (series often up to 46.1 µM), actives largely listed as inhibitors; HEK293T ELG1-luciferase reporter, luminescence, 16 h; DNA damage induced by 5-fluorouridine; further: nearly all actives have a fitted effect of over 55% in size
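Reporter activity after DNA damage by 5-fluorouridine is monitored. Compound-treated cells incubate 16 hr at 37 °C, then ONE-Glo is added for 30 min before luminescence reading.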
MCF10A rereplic: inducers of DNA re-replication in MCF 10A breast cells; MCF 10A DNA re-replication, Hoechst nuclear intensity, 48 h; Potency, µM (titrated, usually from 46.1 µM), actives largely listed as activators; 350,000 compounds, 2.9% hits; further: nearly all actives have a fitted effect of over 50% in size
RORgamma inh: inhibitors of mouse ROR gamma transcriptional activity | Drosophila S2 Gal4-RORgamma UAS-luciferase reporter, 20 h | Potency, µM (top dose mostly 53.6 µM), most hits filed as inhibitors | 310,000 compounds, 5.4% hits | AID 2551; further: nearly all actives have a fitted effect of over 60% in size
Target sequence (P51450 whole entry, looked up, the tested form may be a part): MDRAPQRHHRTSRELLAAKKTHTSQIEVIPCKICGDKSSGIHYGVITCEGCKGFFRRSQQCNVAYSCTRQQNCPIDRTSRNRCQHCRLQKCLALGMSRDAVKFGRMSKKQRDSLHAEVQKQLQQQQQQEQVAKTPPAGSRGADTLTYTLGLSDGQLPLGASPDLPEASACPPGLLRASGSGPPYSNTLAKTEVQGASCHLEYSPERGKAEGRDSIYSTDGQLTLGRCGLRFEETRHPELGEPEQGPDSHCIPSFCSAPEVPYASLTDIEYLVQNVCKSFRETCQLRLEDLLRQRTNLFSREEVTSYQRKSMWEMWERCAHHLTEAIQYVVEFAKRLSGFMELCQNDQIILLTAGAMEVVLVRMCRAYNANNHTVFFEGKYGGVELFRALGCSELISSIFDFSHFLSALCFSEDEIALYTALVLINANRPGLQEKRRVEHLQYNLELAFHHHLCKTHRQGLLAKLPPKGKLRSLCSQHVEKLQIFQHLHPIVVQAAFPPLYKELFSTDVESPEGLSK
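Luciferase reporter read in Schneider cells carrying Gal4-RORγ (mouse) and UAS-Photinus luciferase; cells given compound 1 h before 700 uM copper sulfate induction, then incubated 20 h at ambient temperature.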
A number is an active result; – = inactive; ? = inconclusive; · = not tested or not shown; [ ] = remark or other dose. Most compounds without a hit are left out; they make up all but 10% or so of the library. The call rests on the fitted dose curve; in most records, active means well fitted curve in the direction sought with a large enough effect; inconclusive means small, poorly fitted or top-dose-only effect, or another doubt; inactive means no such curve, though single readings can be large; an effect the other way counts as inactive or inconclusive.

SMILES	Gal4-VP16 FLuc	SW480 rereplic	ELG1 repair inh	MCF10A rereplic	RORgamma inh
COCCNC(=O)c1ccccc1NC(=O)Cc1ccccc1[N+](=O)[O-]	–	–	–	–	–
COc1ccc(NS(=O)(=O)c2cccc(NC(=O)C3=NN(c4ccccc4)C(=O)CC3)c2)cc1	11µM	–	9.2µM	–	?
COC(=O)c1ccc(NC(=O)CCS(=O)(=O)c2ccc(Br)cc2)cc1	11µM	–	–	–	–
COc1ccc(NC(=S)Nc2ccccc2)cc1	?	–	?	–	?
CCOc1ccc(NC(=S)N2CCC(N(C)CCN3CCOCC3)CC2)cc1	–	·	–	–	–
Cc1cc(C(=O)Nc2ccc3c(c2)OCCO3)c(C)o1	–	–	?	–	–
CCOC(=O)C1=C(CSc2nc3c(cc2C#N)CN(C)CC3)OC(N)=C(C#N)C1c1ccc(Cl)cc1 (stereo unspecified)	–	?	–	26µM	–
O=C(Nc1ccc(Cl)c(Cl)c1)c1ccc(Cl)c(Cl)c1	–	–	?	–	?
CN(Cc1ccccc1F)c1ncnc2sccc12	–	–	–	–	–
C=CCn1c(O)c(N=NC(=S)Nc2ccc(OC)c(Cl)c2)c2ccccc21	3.98µM	–	?	?	2.82µM
C=CCNC(=O)c1c(CS(=O)(=O)c2ccccc2)noc1C(=O)NCc1ccccc1	·	–	–	?	·
CC1Cc2ccccc2N1C(=O)COC(=O)c1c2c(nc3ccccc13)CCCCC2 (stereo unspecified)	–	?	13µM	21µM	–[10 µM]
CCN1CCN(C(=O)c2ccc(Cl)c(S(=O)(=O)N3CCCCC3)c2)CC1	–	–	–	–	–
Cc1c(NC(=O)C(C)N(c2ccccc2)S(C)(=O)=O)c(=O)n(-c2ccccc2)n1C (stereo unspecified)	–	–	–	?	–
COCCn1c(=O)[nH]c2cc(C(=O)N3CCN(c4ccc(Cl)cc4)CC3)ccc2c1=O	–	–	18µM	?	?
Cc1ccc([C@@H]2[C@@H]3C(=O)N(C)C(=O)[C@@H]3[C@]3(Cc4ccccc4)C(=O)N(Cc4ccccc4)CC(=O)N23)o1	–	–	–	–	–
Cc1ccc(C)c(C(=O)Nc2cc(C)nn2-c2nc(C)cc(C)n2)c1	?	–	?	?	0.501µM
CCOc1ccc(NC(=S)NCc2cccnc2)cc1	–	–	–	–	–
CCN(C[C@H]1N[C@@](Cc2ccccc2)(C(=O)OC)[C@H]2C(=O)N(C)C(=O)[C@@H]12)S(=O)(=O)c1ccc(OC)cc1	·	?	?	–	·
COc1ccc(CNCC(O)(c2ccccc2)c2ccccc2)cc1OC	?	–	23.1µM	–	–
N=c1n(Cc2ccccc2)c2ccccc2n1Cc1ccccc1	–	23µM	?	?	–
CS(=O)(=O)N1CCN(c2ccc(C(=O)NC34CC5CC(CC(C5)C3)C4)cc2[N+](=O)[O-])CC1	–	–	–	–	?
CCNC(=S)NNC(=O)c1csc(C)c1	?	–	–	–	13µM
CC(C)[C@H](NC(=O)N1c2ccccc2NC(=O)[C@@H]1C(C)C)C(=O)N1CCC[C@H]1C(=O)O	–	–	?	–	–
Brc1ccc2nc(-c3c[nH]c4ccccc34)cn2c1	?	–	?	–	0.2µM
SMILES	Gal4-VP16 FLuc	SW480 rereplic	ELG1 repair inh	MCF10A rereplic	RORgamma inh
Cc1cc(C)n(CC(=O)NC2CCCCC2C)c(=O)c1C#N (stereo unspecified)	·	–	–	–	·
CCC(=O)Oc1ccc(C/C(=N\O)c2ccc(O)cc2O)o1	?	?	?	15µM	2.2µM
Cc1ncc(CO)c(/C=N/NC(=O)c2cc3c(s2)CCCC3)c1O	–	–	3.26µM	?	10µM
O=C(CNC(=O)Cn1cnc2sc3c(c2c1=O)CCCC3)NCc1ccccn1	–	–	–	–	–
CCn1nc(NC(=O)c2ccccn2)c2cc3cccc(C)c3nc21	4µM	?	–	12µM	3.2µM
Cc1cc(C)cc(OC(=O)CS(=O)c2ccc(C(F)(F)F)cc2[N+](=O)[O-])c1 (stereo unspecified)	?	?	?	12µM	?
COc1ccc(CN2CCN(C(=O)CCC(=O)Nc3nnc(CC(C)C)s3)CC2)cc1F	–	–	5.8µM	–	–
COc1cc(/C=C2\SC(=S)N(CCC(=O)Nc3ccccc3)C2=O)cc(OC)c1OC	–	–	?	18.4µM	–
CC(=O)c1c(C)[nH]c(C(=O)OCc2csc(CC(=O)Nc3ccccc3C)n2)c1C	·	?	13µM	–	·
